Measured values from PubChem BioAssay AID463190 (Sanford-Burnham Center for Chemical Genomics, 2010).
Out of some 330,000 compounds screened, about 7,300 (2.2%) were called active. This excerpt belongs to a sample that is enriched for actives. A number with no mark means an inactive call.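 Rule for the calls: active = inhibition of at least 40%; inactive = the rest.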

Test: growth inhibition of tim10-1 ts yeast – luminescence, uHTS, primary screen (AID 463190);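 note: mutant grown at 25 °C; 0% = DMSO wells with yeast and 100% = wells holding no yeast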
Conditions: S. cerevisiae tim10-1 ts strain growth, BacTiter-Glo, 24 h; at 20 µM; active compounds read high
For `Cc1ccc(/C(N)=N/OC(=O)COc2ccc(Cl)c(C)c2)cc1`, the inhibition was 41.2% (active).
`O=C(Nc1ccon1)c1nc[nH]c1C(=O)NCc1ccccc1` showed an inhibition of 7.98%.
`O=C(c1cc2cc(Br)cc(Br)c2oc1=O)N1CCOCC1` gave an inhibition of 7.28%.
`CC12CN(NC(=O)c3ccc(Cl)cc3)C3(C#N)CC1CCC23C` (configuration not stated) gave an inhibition of 36.5%.
`O=C(O)c1cc([N+](=O)[O-])c(Nc2cccc3ccccc23)c([N+](=O)[O-])c1` gave an inhibition of 7.28%.
In the case of `O=C(COC(=O)c1cccc(Cl)c1)NC1CCCCCCC1`, the inhibition is reported as 8.83%.
With `O=C(NCc1ccco1)c1cccn2c(=O)c3c4c(sc3nc12)CCCC4` the inhibition was 41.6% (active).
`COc1cc(C2C(C(=O)Nc3ccccc3OC)=C(C)Nc3ncnn32)ccc1O` (configuration not stated) showed an inhibition of 8.15%.
Compound `C[C@H](CO)N1C[C@H](C)[C@@H](CN(C)C(=O)Nc2ccc3c(c2)OCO3)Oc2c(cccc2N(C)C)C1=O` has an inhibition of 12.3%.
In the case of `O=C(c1cccc(Cl)c1)N1CCN(Cc2ccccc2)CC1`, the inhibition is reported as -7.29%.
With `O=C(NCCc1ccccc1)Oc1ccc(Cl)cc1` the inhibition was 13.9%.
`COc1ccc(N2CCN(C(=O)COC(=O)c3cccc(S(=O)(=O)Nc4ccccc4OC)c3)CC2)cc1` showed an inhibition of 19.1%.
`COc1cc(NC(=O)COC(=O)c2ccc([N+](=O)[O-])s2)cc(OC)c1OC` showed an inhibition of 30.9%.
`Cc1cc(C)cc(NC(=O)c2cccc(NC(=O)C3C4CC5OC(=O)C3C5C4)c2)c1` (configuration not stated) gave an inhibition of 4.38%.
`O=C(OCC(=O)N1CCN(c2ccccc2)CC1)c1ccc([N+](=O)[O-])s1` showed an inhibition of 11.9%.
With `O=C(NCC1CCCO1)C1CCN(C2CCN(C(=O)C3CCCCC3)CC2)CC1` (configuration not stated) the inhibition was -2.3%.
For `COc1ccc(C(=O)Nc2ccccc2C(=O)N/N=C/c2ccc(O)c(OC)c2)cc1`, the inhibition was 97% (active).
With `COc1cc(NC(=O)C2CCN(c3cnccn3)CC2)cc(OC)c1` the inhibition was 18.5%.
For `COc1ccccc1C1SCCN1C(=O)c1ccc([N+](=O)[O-])cc1` (configuration not stated), the inhibition was 41.9% (active).
`Cc1ccc2[nH]c(C)c(CCNC(=O)NC3CCCCC3)c2c1` showed an inhibition of 11.4%.
`O=c1ccc2c(-c3ccccc3S(=O)(=O)O)c3ccc(O)c(O)c3oc-2c1O` showed an inhibition of 38.3%.
With `CN(C(=O)COc1nnc(-c2cccs2)c(-c2cccs2)n1)c1ccccc1` the inhibition was 46.6% (active).
`Cc1cccc(NC(=O)c2ccc3ccccc3n2)n1` showed an inhibition of 27.1%.
For `Cc1nc2ccccn2c1C(=O)NN=C1CCN(C)CC1`, the inhibition was 1.25%.
`O=C(NCCCN1CCOCC1)c1ccc(N2CCCC2)c([N+](=O)[O-])c1` showed an inhibition of -9.34%.
In the case of `O=C(Nc1ccc2c(c1)OCO2)C1CC1(Cl)Cl` (configuration not stated), the inhibition is reported as -5.38%.
In the case of `CCc1ccc(-c2cc3c(=O)n(CC(=O)NCCCN4CCN(Cc5ccccc5)CC4)nc(C)n3n2)cc1`, the inhibition is reported as 43.7% (active).
For `S=c1ccc2ccccc2[nH]1`, the inhibition was 8.36%.
`COCc1cc(=O)[nH]c(-c2ccc(C(F)(F)F)cc2)n1` gave an inhibition of -4.56%.
With `CCOC(=O)C1Nc2ccc(C(F)(F)F)cc2C2C=CCC12` (configuration not stated) the inhibition was 26.6%.
In the case of `CC(=O)Nc1ccc(S(=O)(=O)Nc2ccc(N3CCCCC3)cc2)cc1`, the inhibition is reported as 3.03%.
Work on `CCCN(c1ccc(C)cc1)c1nc(=O)c2cccnc2s1` yielded an inhibition of 15.2%.
With `O=C1CCCc2c1[nH]c1ccc(Br)cc21` the inhibition was 13.5%.
Compound `C/C(CC(=O)Nc1cccc(F)c1)=N\NC(=O)C(=O)NC1CCCCC1` has an inhibition of 15.5%.
With `N/C(=N\OC(=O)CCC1CCCCC1)c1ccccn1` the inhibition was 47.6% (active).
In the case of `O=C(Nc1cccc(O)c1)c1ccc(C(=O)c2ccccc2)o1`, the inhibition is reported as 6.57%.
For `Cc1oc2cc(Br)c(O)c(Br)c2c1C(=O)c1ccccc1`, the inhibition was 41.8% (active).
`CC(C)(C)NC(=O)/C(=C/c1cccnc1)NC(=O)c1ccco1` showed an inhibition of -15.4%.
With `COC(=O)c1cc(S(=O)(=O)N2CCN(c3cc(C)ccc3C)CC2)c[nH]1` the inhibition was 41.6% (active).
Work on `C[N+]1(CC(O)COc2ccccc2)CCN(C(=O)c2ccc([N+](=O)[O-])cc2)CC1` (configuration not stated) yielded an inhibition of -0.233%.
With `Fc1ccc(/C=N/Nc2nc(-c3cccnc3)nc3ccccc23)cc1` the inhibition was 43.3% (active).
In the case of `Cc1cc(OCCCC(=O)NCCN2C(=O)S/C(=C\c3cccnc3)C2=O)ccc1Cl`, the inhibition is reported as 19.9%.
With `c1ccc(-c2cn3c(n2)CCc2ccc4cccnc4c2-3)cc1` the inhibition was 42% (active).
For `Cc1cccc(CN2CCC(CNC(=O)Nc3ccc(F)c(Cl)c3)CC2)c1`, the inhibition was 41.3% (active).
For `O=C(Cn1c(NCCO)nc2ccccc21)c1ccc(Cl)cc1Cl`, the inhibition was 1.93%.
With `Cc1nc(N2CCCCC2)sc1C=O` the inhibition was -8.24%.
With `Cc1ccc(C(=O)NC(=S)Nc2ccccc2C)cc1` the inhibition was 40.5% (active).
In the case of `CN1c2ccccc2-c2nc3ccccc3n2C1c1ccco1` (configuration not stated), the inhibition is reported as 42.1% (active).
`NS(=O)(=O)c1cc2c(cc1Cl)NC(C(Cl)Cl)NS2(=O)=O` (configuration not stated) gave an inhibition of 0.045%.
Compound `O=c1[nH]c2ccccc2s1` has an inhibition of 8.84%.
For `Cn1c(C(=O)OC(C(=O)NC2CCCCC2)c2ccccn2)cc2sccc21` (configuration not stated), the inhibition was 40.4% (active).
Work on `O=C(Cc1ccccc1)Nc1ccc(C(=O)Nc2ccccc2C(=O)O)cc1` yielded an inhibition of 1.08%.
Compound `CNC[C@@H]1Oc2c(NS(C)(=O)=O)cccc2C(=O)N([C@@H](C)CO)C[C@H]1C` has an inhibition of -4.12%.
Work on `Cc1ccc(-n2nc(C)c(/C=N/NC(=O)c3cccs3)c2Cl)cc1` yielded an inhibition of -6.6%.
In the case of `C/C(=N\OC(=O)c1ccccc1)c1c(C)nc2cc(C)ccn12`, the inhibition is reported as 5.99%.
Work on `CC(C)Sc1nnc([C@H](Cc2ccccc2)NC(=O)OC(C)(C)C)o1` yielded an inhibition of 15.3%.
`CCCC(NC(=O)c1ccco1)c1nc2ccccc2[nH]1` (configuration not stated) showed an inhibition of 14.1%.
For `O=C(CCc1ccccc1)NNC(=O)COc1ccc(Cl)cc1`, the inhibition was 0.762%.
Work on `O=C(NCC1CCCO1)c1cc2c(s1)CCCC2` (configuration not stated) yielded an inhibition of -4.36%.
Compound `O=C(CCCC(=O)N(CC(=O)NC1CCCC1)Cc1ccccc1Cl)Nc1ccccn1` has an inhibition of 14.9%.
Work on `Cc1nn(-c2ccccc2)c(Cl)c1/C=C/C(=O)c1ccc(O)cc1` yielded an inhibition of 0.354%.
Work on `COc1cc(C=O)ccc1Oc1nnnn1-c1ccccc1` yielded an inhibition of 22.8%.
`Cc1nn(C)c(C)c1NS(=O)(=O)c1ccc(OC(F)(F)F)cc1` gave an inhibition of -1.38%.
`N/C(=N\OC(=O)/C=C/c1ccccc1)c1ccc(Br)cc1` showed an inhibition of 25.9%.
Compound `Cc1ccc(CC(=O)Nc2ccc(OC(F)F)c(Cl)c2)cc1C` has an inhibition of 15.6%.
`CCc1cccc2c(C=C(C#N)C#N)cn(CC(=O)N3CCCCC3)c12` showed an inhibition of 18%.
In the case of `CCCCCCC(=O)Nc1nc(C)c(-c2csc(Nc3cc(Cl)ccc3OC)n2)s1`, the inhibition is reported as 3.74%.
`O=C(Nc1ccccc1N1CCOCC1)c1ccncc1` showed an inhibition of -6.96%.
`COc1ccc2nc(NC(=O)NC3CCCCC3)sc2c1` showed an inhibition of 21.2%.
`CC(=NNC(=O)c1ccc2nc[nH]c2c1)c1ccc(Br)cc1` gave an inhibition of 9.94%.
With `O=C(/C(=C/c1cccc(Cl)c1)c1nc2ccccc2[nH]1)c1ccccc1` the inhibition was 43.5% (active).
In the case of `CC(C)(C)Cc1nnc(NC(=O)c2cc(-c3ccccc3)nc3ccccc23)s1`, the inhibition is reported as 23.3%.
For `COc1ccccc1OCCNCC(O)COc1cccc2[nH]c3ccccc3c12` (configuration not stated), the inhibition was 22.3%.
For `COc1ccccc1CNS(=O)(=O)c1ccc2c(c1)NC(=O)CS2`, the inhibition was -7.01%.
`S=C(NCCc1ccccc1)Nc1ccccc1` showed an inhibition of 19.1%.
Compound `Cc1ccc(NCc2n[nH]c(=S)n2-c2ccccc2)cc1Cl` has an inhibition of 23%.
`Cc1ccc(/C=N/NC(=O)CN2CCN(Cc3ccccc3)CC2)s1` showed an inhibition of -3.89%.
In the case of `O=C(CCn1nnnc1CN1CCOCC1)N1CCC(c2ccccc2Cl)C1` (configuration not stated), the inhibition is reported as 15.3%.
Compound `CC(C)CNC(=S)Nc1ccc(F)cc1` has an inhibition of 0.34%.
`COc1ccc(/C=C2\SC(=O)N(CCC(=O)NC3CCS(=O)(=O)C3)C2=O)cc1` (configuration not stated) showed an inhibition of -0.597%.
With `CCOC(=O)C1Cn2c(nc3c(c2=O)C(C)(CC)Cc2ccccc2-3)S1` (configuration not stated) the inhibition was 40.7% (active).
In the case of `COC(=O)CSc1snnc1-c1ccc(Cl)c(Cl)c1`, the inhibition is reported as 47.3% (active).
In the case of `CC(C)c1ccc(/C=C2\NC(=O)NC2=O)cc1`, the inhibition is reported as 10.2%.
In the case of `CC(=NCc1ccco1)c1c(C(F)(F)F)[nH]n(-c2nc3ccccc3s2)c1=O`, the inhibition is reported as 75.2% (active).
In the case of `N#C/C(=C\c1ccc(O)c(O)c1)C(=O)NCc1ccccc1`, the inhibition is reported as -4.07%.
With `CCOc1ccccc1-n1c(SCC(=O)NCc2ccco2)nnc1-c1ccncc1` the inhibition was 8.51%.
Compound `COc1ccc(-c2onc(C)c2-c2ccc3c(c2)OCCO3)c(O)c1` has an inhibition of 22.7%.
In the case of `Fc1cccc(CSc2nnc3ccc(-c4ccncc4)nn23)c1`, the inhibition is reported as 16.3%.
In the case of `CC(C)(C)Nc1nc(-c2ccccn2)nc2ccccc12`, the inhibition is reported as -7.74%.
Compound `CCN(CC)Cc1csc2ccc(Br)cc12` has an inhibition of 7.29%.
Compound `CCOc1ccc(S(=O)(=O)Nc2nc3cc(OC)ccc3s2)cc1` has an inhibition of -15.2%.
`Cc1csc(NC(=O)C2=COCCO2)n1` showed an inhibition of 6.44%.
`COC(=O)c1ccccc1NS(=O)(=O)c1ccc2[nH]c(=O)[nH]c2c1` showed an inhibition of 5.53%.
In the case of `CCOc1ccc(C(c2c(C)[nH][nH]c2=O)c2c(C)[nH][nH]c2=O)cc1OCC`, the inhibition is reported as 45.9% (active).
`CCn1c(=O)c([N+](=O)[O-])c(NCc2ccc3c(c2)OCO3)c2ccccc21` gave an inhibition of 2.3%.
In the case of `N/C(=N\OC(=O)c1ccc([N+](=O)[O-])cc1)c1ccccn1`, the inhibition is reported as 37.6%.
With `Cc1ccc(NC(=O)CN2CCC3(O)CCCCC3C2c2ccc3c(c2)OCO3)c(C)c1` (configuration not stated) the inhibition was 45.2% (active).
